In PubChem BioAssay (EPA / NIEHS):
Calls of active or inactive are those of the source. How the source made its calls: active means hit-call score of the fitted dose curve at least 0.9, where 1 is the maximum; inactive means score below 0.9.

Tests used:
[1] = APR_HepG2_NuclearSize_72hr: Apredica 72-hour HepG2 Assay for Nuclear Size (AID 2282925); conditions: high-content imaging, actives raise or lower the signal
Procedure, shortened: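 Nuclear size was read by high-content imaging of Hoechst 33342 stain after formaldehyde fixation. Compounds ran 72 h on HepG2 at 0.39 to 200 uM, with final DMSO 0.5% v/v. Curves fitted both directions relative to DMSO control.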

[2] = ATG_CRE_CIS: Attagene CIS-FACTORIAL HepG2 Assay for human cAMP Responsive Element (CRE) binding protein 3 (AID 2282926); conditions: HepG2 CRE cis-reporter, Attagene multiplexed mRNA; actives raise or lower the signal
Procedure, shortened: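 Readout: fluorescently labelled reporter transcripts resolved by capillary electrophoresis after RT-PCR, taken 24 h post-dosing in transfected HepG2. Endogenous transcription factor activity drives each cis-element reporter; gain or loss of signal fitted relative to DMSO control.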

[3] = target: CCAAT/enhancer-binding protein beta (Homo sapiens) (UniProt P17676); test: ATG_C_EBP_CIS: Attagene CIS-FACTORIAL HepG2 Assay for human CCAAT/Enhancer Binding Protein (C/EBP) beta (AID 2282927); conditions: HepG2 Attagene cis-factorial transcription factor reporter; actives raise or lower the signal
CCAAT/enhancer-binding protein beta (Homo sapiens), sequence (P17676 whole entry, looked up, the tested form may be a part): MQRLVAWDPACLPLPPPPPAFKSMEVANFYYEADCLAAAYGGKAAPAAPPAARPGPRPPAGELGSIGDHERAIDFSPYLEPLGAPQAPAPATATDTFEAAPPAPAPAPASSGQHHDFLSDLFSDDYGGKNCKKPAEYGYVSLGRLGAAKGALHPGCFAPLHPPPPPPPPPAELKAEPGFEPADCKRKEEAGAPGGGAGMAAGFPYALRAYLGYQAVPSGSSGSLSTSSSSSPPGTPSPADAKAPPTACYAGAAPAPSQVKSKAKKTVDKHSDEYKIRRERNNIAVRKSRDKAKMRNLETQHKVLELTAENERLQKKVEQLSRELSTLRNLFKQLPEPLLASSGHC
Procedure, shortened: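 Endogenous C/EBPb-driven reporter transcripts measured in transfected human HepG2 cells at 24 h via RT-PCR and capillary electrophoresis of labelled fragments. Activity fitted in both directions relative to DMSO baseline.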

[4] = ATG_CMV_CIS: Attagene CIS-FACTORIAL HepG2 Assay for human CMV (Internal Marker) (AID 2282928); conditions: HepG2 CMV promoter reporter, transcription factor profiling; actives raise or lower the signal;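 further: endpoint acts as a background internal control marker rather than a target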
Procedure, shortened: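 Fluorescence intensity of RT-PCR-derived reporter fragments, resolved by capillary electrophoresis, gives the signal. HepG2 liver cells bearing transfected cis-element reporters were treated 24 h; activity in either direction was fit relative to DMSO-treated controls.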

[5] = ATG_DR4_LXR_CIS: Attagene CIS-FACTORIAL HepG2 Assay for human Liver X Receptor (LXR), DR4 submotif (AID 2282929); conditions: HepG2 Attagene DR4 cis-reporter, mRNA transcription; actives raise or lower the signal
Procedure, shortened: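 Transiently transfected HepG2 liver cells; cis-regulated reporters; 24 h dosing. RT-PCR plus CE read-out of reporter mRNA. DMSO baseline, bidirectional curve fitting.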

[6] = target: Aryl hydrocarbon receptor (Homo sapiens) (UniProt P35869); test: ATG_Ahr_CIS: Attagene CIS-FACTORIAL HepG2 Assay for human Aryl Hydrocarbon Receptor (Ahr) (AID 2282930); conditions: HepG2 AhR cis-factorial reporter transcription; actives raise or lower the signal
Aryl hydrocarbon receptor (Homo sapiens), sequence (P35869 whole entry, looked up): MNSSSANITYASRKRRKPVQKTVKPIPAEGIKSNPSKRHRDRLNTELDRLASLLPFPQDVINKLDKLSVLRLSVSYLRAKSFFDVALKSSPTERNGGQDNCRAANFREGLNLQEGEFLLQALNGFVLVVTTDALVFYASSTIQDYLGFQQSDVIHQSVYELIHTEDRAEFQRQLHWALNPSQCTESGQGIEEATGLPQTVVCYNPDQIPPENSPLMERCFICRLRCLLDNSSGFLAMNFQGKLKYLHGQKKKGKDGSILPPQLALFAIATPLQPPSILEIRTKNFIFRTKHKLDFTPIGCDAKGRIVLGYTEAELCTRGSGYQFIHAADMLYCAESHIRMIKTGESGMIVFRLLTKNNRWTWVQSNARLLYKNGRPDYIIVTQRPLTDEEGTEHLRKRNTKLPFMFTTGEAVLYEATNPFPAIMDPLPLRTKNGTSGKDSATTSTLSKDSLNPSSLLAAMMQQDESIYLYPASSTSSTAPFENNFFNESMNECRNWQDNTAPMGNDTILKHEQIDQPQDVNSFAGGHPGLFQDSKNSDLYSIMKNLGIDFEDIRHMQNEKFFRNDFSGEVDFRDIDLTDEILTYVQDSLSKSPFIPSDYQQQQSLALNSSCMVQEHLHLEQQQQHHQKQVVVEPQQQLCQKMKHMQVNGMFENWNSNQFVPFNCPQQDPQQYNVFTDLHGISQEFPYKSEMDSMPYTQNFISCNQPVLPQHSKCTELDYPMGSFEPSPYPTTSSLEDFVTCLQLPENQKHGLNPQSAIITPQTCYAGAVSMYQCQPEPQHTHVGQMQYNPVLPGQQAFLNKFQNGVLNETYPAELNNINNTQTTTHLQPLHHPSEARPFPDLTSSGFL
Procedure, shortened: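 Reporter mRNA levels, quantified by RT-PCR and fluorescent capillary electrophoresis, reflect endogenous AhR transcriptional activity in HepG2 cells carrying transfected cis-promoter reporter constructs. Readout at 24 h post-dose; gain or loss fitted against DMSO baseline.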

[7] = ATG_AP_1_CIS: Attagene CIS-FACTORIAL HepG2 Assay for human Activator Protein 1 (AP-1) (AID 2282931); conditions: HepG2 Attagene cis-factorial AP-1 reporter mRNA; actives raise or lower the signal
Procedure, shortened: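 We transfected HepG2 cells transiently with a set of cis-regulated reporter transcription units, dosed them for 24 h, and quantified reporter mRNA via RT-PCR and capillary electrophoresis, scoring gain or loss of signal relative to DMSO.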

[8] = ATG_AP_2_CIS: Attagene CIS-FACTORIAL HepG2 Assay for human Activator Protein 2 (AP-2) (AID 2282932); conditions: HepG2 AP-2 cis-reporter, Attagene transcription factor profiling; actives raise or lower the signal
Procedure, shortened: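 Transiently transfected HepG2 cells are exposed to chemical for 24 h. Reporter transcripts are then measured as fluorescence following RT-PCR and capillary separation, and gain- or loss-of-signal is fitted relative to DMSO.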

[9] = ATG_BRE_CIS: Attagene CIS-FACTORIAL HepG2 Assay for human Bone Morphogenetic Protein (BMP) Response Element (BRE) (AID 2282933); conditions: HepG2 BMP response element reporter, Attagene transcription factor profiling; actives raise or lower the signal
Procedure, shortened: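 Multiplexed cis-reporter assay, HepG2, 24 h exposure. mRNA from reporter units quantified via RT-PCR/CE; DMSO baseline; bidirectional curve fit.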

[10] = target: Retinoic acid receptor alpha (Homo sapiens) (UniProt P10276); test: ATG_DR5_RAR_CIS: Attagene CIS-FACTORIAL HepG2 Assay for human Retinoic Acid Receptor Alpha (RARE), DR5 submotif (AID 2282934); conditions: HepG2 Attagene cis-factorial RARE DR5 reporter, mRNA; actives raise or lower the signal;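 on AC50: reporter responds to endogenous RAR alpha beta and gamma in HepG2 not RARA alone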
Retinoic acid receptor alpha (Homo sapiens), sequence (P10276 whole entry, looked up): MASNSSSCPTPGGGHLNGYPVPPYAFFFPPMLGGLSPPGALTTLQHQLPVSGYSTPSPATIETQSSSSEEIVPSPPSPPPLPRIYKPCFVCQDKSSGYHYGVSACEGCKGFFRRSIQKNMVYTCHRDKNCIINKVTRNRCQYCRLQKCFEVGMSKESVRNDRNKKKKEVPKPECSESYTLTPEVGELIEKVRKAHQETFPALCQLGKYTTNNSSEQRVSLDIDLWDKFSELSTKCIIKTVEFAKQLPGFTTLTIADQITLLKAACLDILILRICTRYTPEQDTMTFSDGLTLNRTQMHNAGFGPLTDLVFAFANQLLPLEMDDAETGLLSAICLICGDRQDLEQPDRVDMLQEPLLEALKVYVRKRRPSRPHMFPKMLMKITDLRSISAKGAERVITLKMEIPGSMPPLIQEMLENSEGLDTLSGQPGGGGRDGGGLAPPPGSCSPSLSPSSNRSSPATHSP
Procedure, shortened: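 Reporter transcripts from a DR5-regulated unit, measured via RT-PCR plus capillary electrophoresis, reflect endogenous RAR activity in transiently transfected human HepG2 liver cells. Exposure lasted 24 h; gain or loss of signal scored against DMSO.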

Row | Compound | outcome [1] | outcome [2] | outcome [3] | outcome [4] | outcome [5] | outcome [6] | outcome [7] | outcome [8] | outcome [9] | AC50 [2] | AC50 [3] | AC50 [4] | AC50 [7] | AC50 [9] | AC50 [10] | outcome [10] | AC50 [5] | AC50 [6]
1 | Cc1cc(Cl)ccc1OCC(=O)O | inactive | inactive | inactive | inactive | inactive | inactive | inactive | inactive | inactive | – | – | – | – | – | – | – | – | –
2 | O=C(Nc1ccccc1)Nc1ccnc(Cl)c1 | inactive | – | – | – | inactive | inactive | – | inactive | – | 22.5 µM (active) | 50 µM (active) | 26.5 µM (active) | 16.3 µM (active) | 27.8 µM (active) | 88.1 µM (active) | – | – | –
3 | CCCCC(CC)COC(=O)c1ccccc1C(=O)OCC(CC)CCCC (centres undefined) | inactive | inactive | inactive | inactive | inactive | inactive | inactive | inactive | inactive | – | – | – | – | – | – | inactive | – | –
4 | O=C(O)COc1nc(Cl)c(Cl)cc1Cl | inactive | inactive | inactive | inactive | inactive | inactive | inactive | inactive | inactive | – | – | – | – | – | – | inactive | – | –
5 | Cc1c(F)c(F)c(COC(=O)C2C(/C=C(\Cl)C(F)(F)F)C2(C)C)c(F)c1F (centres undefined) | inactive | inactive | inactive | inactive | inactive | inactive | inactive | inactive | inactive | – | – | – | – | – | – | inactive | – | –
6 | COc1nc(NC(C)C)nc(NC(C)C)n1 | inactive | inactive | inactive | inactive | inactive | inactive | inactive | inactive | inactive | – | – | – | – | – | – | inactive | – | –
7 | CCOC(=O)C(Cl)Cc1cc(-n2nc(C)n(C(F)F)c2=O)c(F)cc1Cl (centres undefined) | inactive | inactive | inactive | inactive | inactive | inactive | inactive | inactive | inactive | – | – | – | – | – | – | inactive | – | –
8 | CCc1nn(C)c(C(=O)NCc2ccc(C(C)(C)C)cc2)c1Cl | inactive | – | – | – | inactive | inactive | – | inactive | – | 0.378 µM (active) | 1.19 µM (active) | 0.171 µM (active) | 0.117 µM (active) | 0.578 µM (active) | 0.425 µM (active) | – | – | –
9 | CCCCNC(=O)n1c(NC(=O)OC)nc2ccccc21 | inactive | inactive | inactive | inactive | inactive | inactive | inactive | inactive | inactive | – | – | – | – | – | – | inactive | – | –
10 | CCOP(=S)(OCC)SCn1c(=O)oc2cc(Cl)ccc21 | inactive | – | – | – | – | inactive | inactive | inactive | – | 9.92 µM (active) | 12.9 µM (active) | 26.4 µM (active) | – | 50 µM (active) | 12.7 µM (active) | – | 80.8 µM (active) | –
11 | Fc1ccc(Oc2ccnc3cc(Cl)cc(Cl)c23)cc1 | inactive | inactive | inactive | – | – | inactive | inactive | inactive | inactive | – | – | 6.43 µM (active) | – | – | 2.77 µM (active) | – | 2.72 µM (active) | –
12 | CCON=C(CC)C1=C(O)CC(c2c(C)cc(C)cc2C)CC1=O (centres undefined) | inactive | inactive | inactive | inactive | inactive | inactive | inactive | inactive | inactive | – | – | – | – | – | – | inactive | – | –
13 | CS/C(C)=N/OC(=O)N(C)SN(C)C(=O)O/N=C(\C)SC | inactive | inactive | inactive | inactive | inactive | inactive | inactive | inactive | inactive | – | – | – | – | – | – | inactive | – | –
14 | CNC(=O)ON=CC(C)(C)SC | inactive | inactive | inactive | inactive | inactive | inactive | inactive | inactive | inactive | – | – | – | – | – | – | inactive | – | –
15 | CC1COC(Cn2cncn2)(c2ccc(Oc3ccc(Cl)cc3)cc2Cl)O1 (centres undefined) | inactive | – | – | inactive | inactive | inactive | – | inactive | – | 1.6 µM (active) | 0.829 µM (active) | – | 4.29 µM (active) | 1.71 µM (active) | – | inactive | – | –
16 | Cc1ccc(-c2c(Cl)nc(C#N)n2S(=O)(=O)N(C)C)cc1 | inactive | – | – | inactive | inactive | inactive | – | inactive | – | 7.83 µM (active) | 7.57 µM (active) | – | 9.12 µM (active) | 10.3 µM (active) | 11.9 µM (active) | – | – | –
17 | COC(=O)C(C)Oc1ccc(Oc2ccc(Cl)cc2Cl)cc1 (centres undefined) | inactive | inactive | inactive | inactive | inactive | inactive | inactive | inactive | inactive | – | – | – | – | – | – | inactive | – | –
18 | C#CCOS(=O)OC1CCCCC1Oc1ccc(C(C)(C)C)cc1 (centres undefined) | inactive | – | – | inactive | inactive | inactive | – | inactive | – | 0.994 µM (active) | 0.658 µM (active) | – | 1.55 µM (active) | 1.16 µM (active) | – | inactive | – | –
19 | COc1nc(C)nc(NC(=O)NS(=O)(=O)c2ccccc2Cl)n1 | inactive | inactive | inactive | inactive | inactive | inactive | inactive | inactive | inactive | – | – | – | – | – | – | inactive | – | –
20 | N#CC(CCc1ccc(Cl)cc1)(Cn1cncn1)c1ccccc1 (centres undefined) | inactive | inactive | inactive | inactive | inactive | inactive | – | inactive | inactive | – | – | – | 26.7 µM (active) | – | – | inactive | – | –
21 | CC(Oc1ccc(Cl)cc1Cl)C(=O)O (centres undefined) | inactive | inactive | inactive | inactive | inactive | inactive | inactive | inactive | inactive | – | – | – | – | – | – | inactive | – | –
22 | CCNc1nc(Cl)nc(NCC)n1 | inactive | inactive | inactive | inactive | inactive | inactive | inactive | inactive | inactive | – | – | – | – | – | – | inactive | – | –
23 | N#Cc1cc(Br)c(O)c(Br)c1 | inactive | – | – | inactive | inactive | – | – | inactive | – | 33.5 µM (active) | 18.8 µM (active) | – | 50 µM (active) | 38.9 µM (active) | – | inactive | – | 50 µM (active)
24 | CC1=C(C(=O)Nc2ccccc2)SCCO1 | inactive | inactive | inactive | inactive | inactive | inactive | inactive | inactive | inactive | – | – | – | – | – | – | inactive | – | –
25 | COc1nc(C)nc(NC(=O)NS(=O)(=O)c2ccccc2CCC(F)(F)F)n1 | inactive | inactive | inactive | inactive | inactive | inactive | inactive | inactive | inactive | – | – | – | – | – | – | inactive | – | –
26 | CCOc1cc(Oc2ccc(C(F)(F)F)cc2Cl)ccc1[N+](=O)[O-] | inactive | inactive | – | – | – | inactive | – | inactive | – | – | 23.6 µM (active) | 13.6 µM (active) | 22 µM (active) | 16.6 µM (active) | – | inactive | 33.1 µM (active) | –
27 | COC(=O)C=C(C)OP(=O)(OC)OC | inactive | inactive | inactive | inactive | inactive | inactive | inactive | inactive | inactive | – | – | – | – | – | – | inactive | – | –
28 | CN(C)C(=S)SSC(=S)N(C)C | inactive | inactive | inactive | inactive | inactive | inactive | inactive | inactive | inactive | – | – | – | – | – | – | inactive | – | –
29 | COP(N)(=O)SC (centres undefined) | inactive | inactive | inactive | inactive | inactive | inactive | inactive | inactive | inactive | – | – | – | – | – | – | inactive | – | –
